Data published in PubChem BioAssay (EPA / NIEHS).
“And” between values parts separate entries of the source, which are not always exact repeats. Identical values can stand only once. A structure can be active in one record and inactive in another. The source made the active and inactive calls. Rule for the calls: active = hit-call score of the fitted dose curve at least 0.9, where 1 is the maximum; inactive = score below 0.9.

read-out: BCL2L11 (gene 10018); assay: LTEA_HepaRG_BCL2L11: Life Technologies and Expression Analysis (LTEA) Assay for Bcl-2 (BCL2L11) gene using HepaRG (AID 2283473); conditions: mRNA level, 48 h; actives raise or lower the signal
Procedure, shortened: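 HepaRG, 48 h exposure, 8-pt half-log series from 100 uM in 0.5% DMSO, duplicates; qRT-PCR (Fluidigm TaqMan) for BCL2L11, housekeeping-normalized; bidirectional curve fit relative to DMSO baseline.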

Row | Structure (SMILES) | outcome | AC50
1 | O=C(O)C(F)(F)C(F)(F)C(F)(F)C(F)(F)C(F)(F)C(F)(F)C(F)(F)F | inactive | 
2 | CC(C)N(C(=O)COc1nnc(C(F)(F)F)s1)c1ccc(F)cc1 | inactive | 
3 | OCCOc1ccccc1 | inactive | 
4 | O=C(Nc1ccccc1)Nc1cnns1 | inactive | 
5 | CNC(=O)CSP(=S)(OC)OC | inactive | 
6 | ClC1C(Cl)C(Cl)C(Cl)C(Cl)C1Cl (centres undefined) | inactive | 
7 | CCCN(CCC)c1c([N+](=O)[O-])cc(C(F)(F)F)cc1[N+](=O)[O-] | inactive | 
8 | O=S(=O)(O)C(F)(F)C(F)(F)C(F)(F)C(F)(F)C(F)(F)C(F)(F)C(F)(F)C(F)(F)F | inactive | 
9 | CN1CSC(=S)N(C)C1 | inactive | 
10 | CC1(c2ccc(Oc3ccccc3)cc2)OC(=O)N(Nc2ccccc2)C1=O (centres undefined) |  | 11.7 µM (active)
11 | O=C1c2ccccc2C(=O)N1SC(Cl)(Cl)Cl | inactive | 
12 | CCOC1Oc2ccc(OS(C)(=O)=O)cc2C1(C)C (centres undefined) | inactive | 
13 | CC(C)(C)C(O)C(Oc1ccc(Cl)cc1)n1cncn1 (centres undefined) | inactive | 
14 | COc1nn(CSP(=S)(OC)OC)c(=O)s1 | inactive | 
15 | O=C(NC(=O)c1c(F)cccc1F)Nc1ccc(OC(F)(F)C(F)OC(F)(F)F)c(Cl)c1 (centres undefined) | inactive | 
16 | O=C(O)CCCOc1ccc(Cl)cc1Cl | inactive | 
17 | O=[N+]([O-])/N=C1\NCCN1Cc1ccc(Cl)nc1 |  | 23.3 µM (active)
18 | Clc1ccccc1-c1nnc(-c2ccccc2Cl)nn1 | inactive | 
19 | Oc1cc(Cl)ccc1Oc1ccc(Cl)cc1Cl | inactive | 51 µM (active)
20 | CCC(C)Nc1c([N+](=O)[O-])cc(C(C)(C)C)cc1[N+](=O)[O-] (centres undefined) | inactive | 
21 | Oc1ccc(Cl)cc1Cc1ccccc1 | inactive | 
22 | CNC(=O)/C=C(\C)OP(=O)(OC)OC | inactive | 

read-out: Apolipoprotein A-V (APOA5) gene, APOA5 (gene 116519); assay: LTEA_HepaRG_APOA5: Life Technologies and Expression Analysis (LTEA) Assay for Apolipoprotein A-V (APOA5) gene using HepaRG (AID 2283474); conditions: mRNA level, 48 h; actives raise or lower the signal
Procedure, shortened: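 HepaRG, 48 h chemical exposure in serum-free induction medium, 8-pt half-log series (top 100 uM), 0.5% DMSO vehicle, duplicates. Readout: APOA5 mRNA by qRT-PCR, housekeeping-normalized; bidirectional fit vs DMSO baseline.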

Row | Structure (SMILES) | outcome | AC50
23 | O=C(O)C(F)(F)C(F)(F)C(F)(F)C(F)(F)C(F)(F)C(F)(F)C(F)(F)F | inactive | 
24 | CC(C)N(C(=O)COc1nnc(C(F)(F)F)s1)c1ccc(F)cc1 |  | 78.4 µM (active)
25 | OCCOc1ccccc1 | inactive | 
26 | O=C(Nc1ccccc1)Nc1cnns1 | inactive | 
27 | CNC(=O)CSP(=S)(OC)OC | inactive | 
28 | ClC1C(Cl)C(Cl)C(Cl)C(Cl)C1Cl (centres undefined) | inactive | 
29 | CCCN(CCC)c1c([N+](=O)[O-])cc(C(F)(F)F)cc1[N+](=O)[O-] | inactive | 
30 | O=S(=O)(O)C(F)(F)C(F)(F)C(F)(F)C(F)(F)C(F)(F)C(F)(F)C(F)(F)C(F)(F)F | inactive | 34.1 µM (active)
31 | CN1CSC(=S)N(C)C1 | inactive | 
32 | CC1(c2ccc(Oc3ccccc3)cc2)OC(=O)N(Nc2ccccc2)C1=O (centres undefined) |  | 28.3 µM (active)
33 | O=C1c2ccccc2C(=O)N1SC(Cl)(Cl)Cl | inactive | 
34 | CCOC1Oc2ccc(OS(C)(=O)=O)cc2C1(C)C (centres undefined) |  | 77 µM (active)
35 | CC(C)(C)C(O)C(Oc1ccc(Cl)cc1)n1cncn1 (centres undefined) | inactive | 50 µM (active)
36 | COc1nn(CSP(=S)(OC)OC)c(=O)s1 | inactive | 
37 | O=C(NC(=O)c1c(F)cccc1F)Nc1ccc(OC(F)(F)C(F)OC(F)(F)F)c(Cl)c1 (centres undefined) | inactive | 
38 | O=C(O)CCCOc1ccc(Cl)cc1Cl | inactive | 
39 | O=[N+]([O-])/N=C1\NCCN1Cc1ccc(Cl)nc1 | inactive | 
40 | Clc1ccccc1-c1nnc(-c2ccccc2Cl)nn1 | inactive | 
41 | Oc1cc(Cl)ccc1Oc1ccc(Cl)cc1Cl | inactive | 51 µM (active) and 81.5 µM (active)
42 | CCC(C)Nc1c([N+](=O)[O-])cc(C(C)(C)C)cc1[N+](=O)[O-] (centres undefined) | inactive | 
43 | Oc1ccc(Cl)cc1Cc1ccccc1 | inactive | 79.8 µM (active)
44 | CNC(=O)/C=C(\C)OP(=O)(OC)OC | inactive | 
